The values below come from PubChem BioAssay AID686979 (National Center for Advancing Translational Sciences (NCATS), 2013).

SMILES strings stand for the structures. Where “and” joins values, the source holds several entries; their conditions need not be identical. Equal entries are not always repeated. Hit rate of the full screen: of about 420,000 compounds, about 50,000 (12%) were called active. Where a call stands in place of a potency, no number is given. Roughly 26% stayed inconclusive and do not appear here. Calls follow the shape of the dose curve; as a rule, active = well fitted inhibition curve with a large enough effect; inconclusive = small, poorly fitted or top-dose-only effect; inactive = flat fitted curve, though single readings scatter. The sample as a whole holds a higher share of actives than the screen did. Some structures have more than one record in an assay (separate samples or runs), and their calls can disagree.
Potency is read from the fitted curve at half-maximal effect.

A short description of this experiment: qHTS for Inhibitors of human tyrosyl-DNA phosphodiesterase 1 (TDP1): qHTS in cells in presence of CPT. Also: nearly all actives have a fitted effect of over 55% in size. The conditions noted are these: chicken DT40 Tdp1-/-;hTDP1 cells + 20 nM CPT, ATP luminescence, 48 h; series mostly up to 46.2 µM. The method, boiled down:
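Chicken DT40 Tdp1-/- cells complemented with human TDP1, 400 cells/well, exposed to compounds plus 20 nM camptothecin for at least 48 h at 37 C; viability read as ATP content by CellTiter-Glo luminescence.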
Background: qHTS replaces the single test concentration by a dilution series.
On to `O=C(NCCCNC(=O)c1ccccc1Cl)c1cnccn1`, for which the Potency entry was “inactive”.

For the molecule `Cc1cc(C)nc(Nc2cc([N+](=O)[O-])ccc2C)n1`, the Potency result is “inactive”.

As for `CCOc1ccc(S(=O)(=O)c2cn(Cc3ccccc3)c3ccc(OCC)cc3c2=O)cc1`, the Potency is 13 µM (active).

Regarding `O=C(OCc1nnc(-c2ccccc2)o1)c1ccc2c(c1)C(=O)N(CCc1ccccc1)C2=O`, the Potency result is “inactive”.

Take `Cc1ccc2c(C)c(C(=O)N3CCN(c4ccncc4)CC3)oc2c1C`: the Potency was 23.1 µM (active).

Regarding `CCn1c(SCC(=O)N2CCCC2=O)nc2ccccc21`, the Potency result was “inactive”.

Take `COc1cccc(-n2nc(C(=O)N3CCN(Cc4ccccc4)CC3)c3ccccc3c2=O)c1`: the Potency was 20.6 µM (active).

With `COc1ccc(N2CCN(C(=O)c3ccc4c(Cl)c5c(nc4c3)CCCC5)CC2)cc1`, the Potency result is “inactive and 20.6 µM (active)”.

On to `CC(OC(=O)c1cccnc1Cl)C(=O)NC1CCCCC1` (stereo not given), for which the Potency result is “inactive”.

For the molecule `CCOC(=O)C1(O)CC(C)=NN1C(=O)c1cccc(Br)c1` (stereo not given), the Potency entry is “inactive”.

On to `O=C(/C=C/c1cccc(F)c1)NC1CC1`, for which the Potency entry is “inactive”.

As to `CC(C)(C)c1nnc(N/N=C/c2ccc(O)cc2)n(N)c1=O`, the Potency entry is “inactive”.

With `CCC(=O)N(Cc1cc2cc(OC)ccc2[nH]c1=O)c1ccccc1C`, the Potency result is “inactive”.

Take `Cc1nc(COc2cc3oc(=O)cc(C)c3cc2Cl)cs1`: the Potency result was “inactive”.

`Cc1ccc(CNC(=O)C2CCN(S(=O)(=O)c3ccc4nc5c(c(C(=O)O)c4c3)CC(C)CC5)CC2)cc1` (stereo not given): the Potency entry is “inactive”.

Take `O=S(=O)(c1ccc(Br)c2ccccc12)N1CCOCC1`: the Potency result was “inactive”.

`CN(C)c1nnnn1-c1ccc(Cl)cc1`: the Potency entry is “inactive”.

`NC(=O)C1CCN(C(=O)c2ccc3c(=O)n(Cc4cccc(Br)c4)c(=S)[nH]c3c2)CC1`: the Potency result was “inactive”.

In the case of `COc1ccc(NS(=O)(=O)c2ccc(NC(C)=O)cc2)cc1OC`, the Potency was 9.2 µM (active).

On to `O=c1oc(-c2ccco2)nc2sc3c(c12)CCCCC3`, for which the Potency entry was “inactive”.

On to `CCC(C(=O)Nc1c(C)cccc1C)n1c(-c2cc(C)cs2)nc2ccccc21` (stereo not given), for which the Potency result was “inactive”.

`O=C(COC(=O)c1ccc(F)cc1)NCC1COc2ccccc2O1` (stereo not given): the Potency result was “inactive”.

For the molecule `Cc1nc2ccc(C(=O)N(C)CC3CCCN(CCc4ccc(Cl)cc4)C3)cc2[nH]1` (stereo not given), the Potency result was “inactive”.

Take `COc1ccc(NC(=O)c2ccco2)cc1NC(=O)c1ccc(C#N)cc1F`: the Potency entry is “inactive”.

Take `Cc1ccc(S(=O)(=O)N2CCC(C(=O)N3CCCCCCC3)CC2)cc1`: the Potency was 20.6 µM (active).

Consider `COc1ccc(/C=C2/CCCc3ccccc3C2=O)cc1`, for which the Potency was 5.8 µM (active).

With `Cc1ccc(NC(=O)Cn2cnc3c(OCc4ccccc4)ncnc32)cc1C`, the Potency result was “inactive”.

Turning to `CCCCCCSc1ccc([C@@H]2[C@@H]3C(=O)N(CC)C(=O)[C@@H]3[C@]3(C(=O)OC)CCCCN23)cc1OC`, the Potency is 20.6 µM (active).

In the case of `C[C@H]1CN([C@@H](C)CO)C(=O)CCCn2nncc2CO[C@@H]1CN(C)Cc1ccc(Oc2ccccc2)cc1`, the Potency is 23.1 µM (active).

For `Cn1c(=O)c(Sc2ccc(Cl)cc2)c(O)c2ccccc21`, the Potency result was “inactive”.

`Cc1cccc(-n2c(C)cc(/C=N\NC(=O)c3cccs3)c2C)c1`: the Potency is 18.4 µM (active).

As to `CCc1nnc(NS(=O)(=O)c2ccc(N=Cc3c(C)[nH]n(-c4ccc(C)cc4)c3=O)cc2)s1`, the Potency is 11.6 µM (active).

As for `COC(=O)c1ccc(/C=N/NC(=O)C(=O)N2CCCCCC2)cc1`, the Potency result is “inactive”.

Take `CC(C)Sc1nc(N)nc2c1ncn2C1OC(CO)C(O)C1O` (stereo not given): the Potency entry is “inactive”.

Consider `Cc1nn(CCOc2ccccc2)c(=O)n1-c1ccccc1F`, for which the Potency entry was “inactive”.

As for `CC1CCc2sc(C(=O)N/N=C/C3CCCCC3)cc2C1` (stereo not given), the Potency entry was “inactive”.

As to `OC(COCC1COc2ccccc2O1)CN1CCN(c2ccc(F)cc2)CC1` (stereo not given), the Potency is 13 µM (active).

For the molecule `CC(=O)NCC(=O)N(C)C(C(=O)Nc1ccc2c(c1)OCCO2)c1ccccc1` (stereo not given), the Potency entry was “inactive”.

Take `Cc1ccc(N(C(=O)c2ccc(CN3CCOCC3)o2)C(C(=O)NCCC(C)C)c2cccs2)c(C)c1` (stereo not given): the Potency entry is “inactive”.

Turning to `CC(C)C(c1nnnn1C1CCCCC1)N1CCN(C(=O)c2ccco2)CC1` (stereo not given), the Potency entry was “inactive”.

For `Cc1ccc(-c2c(N)nc3ncccn23)cc1`, the Potency result is “inactive”.

Take `CCCc1nc(-c2cc3cc(C)ccc3[nH]c2=O)no1`: the Potency entry was “inactive”.

Regarding `Cc1ccc(S(=O)(=O)NC2(C(F)(F)F)NC(=O)N(CCc3ccccc3)C2=O)cc1` (stereo not given), the Potency entry is “inactive”.

On to `CC1CCCN(Cc2c(O)ccc3c(=O)c(Oc4ccc(C(C)(C)C)cc4)c(C(F)(F)F)oc23)C1` (stereo not given), for which the Potency result was “inactive”.

On to `CCOc1ccc(NC(=O)C(=O)NCCc2csc3nc(-c4ccccc4F)nn23)cc1`, for which the Potency result is “inactive”.

Regarding `O=C(Cn1cnc2ccccc2c1=O)NNC(=O)c1ccccc1F`, the Potency entry is “inactive”.

For the molecule `CC(OC(=O)c1ccc(NC(=O)CC#N)cc1)C(=O)Nc1ccc(S(=O)(=O)N2CCCC2)cc1` (stereo not given), the Potency entry is “inactive”.

On to `CCOC(=O)C1CCN(c2ncnc3c2c(-c2ccccc2)cn3-c2ccc(C)cc2)CC1`, for which the Potency is 20.6 µM (active).

On to `O=[N+]([O-])c1ccc(N=NNc2ccc([N+](=O)[O-])cc2)cc1`, for which the Potency entry is “inactive”.

Consider `CC1(C)O[C@@H]2[C@H](O1)[C@@H](CO)O[C@H]2n1c(N2CCCCC2)nc2c(N)ncnc21`, for which the Potency result is “inactive”.

`CCOC(=O)N1CCN(C(=O)c2cn(C)c3ccc(S(=O)(=O)N(CC)CC)cc3c2=O)CC1`: the Potency result was “inactive”.

For the molecule `O=C(O)c1ccccc1OCc1ccccc1Cl`, the Potency entry was “inactive”.

Regarding `Cc1ccc(S(=O)(=O)N2CCC(C(=O)OCC(=O)N(C)c3ccccc3)CC2)cc1C`, the Potency entry was “inactive”.

Consider `O=C(COc1ccccc1)Nc1ccc(C(=O)N2CCCC2)cc1`, for which the Potency result is “inactive”.

For `CCCC(c1nnnn1C(C)(C)C)N1CCN(Cc2ccccc2)CC1` (stereo not given), the Potency result was “inactive”.

In the case of `S=C(Nc1ccc(Cl)cc1Cl)N1CCCC1`, the Potency result is “inactive”.

On to `COc1ccc(NC(=O)c2cc(-c3ccc(C)o3)nc3ccccc23)cc1`, for which the Potency result is “inactive”.

As for `COc1ccc(Cl)cc1NC(=O)CCN1CCOCC1`, the Potency entry was “inactive”.

On to `CC1CCCCN1S(=O)(=O)CCNC(=O)c1ccccc1` (stereo not given), for which the Potency result was “inactive”.

In the case of `O=C1CN(C(=O)c2ccccc2F)C(c2ccc(F)cc2)c2cc(F)ccc2N1` (stereo not given), the Potency result is “inactive”.

Regarding `CCc1ccc(-c2cc3c(=O)n(CC(=O)NCCCN4CCN(Cc5ccccc5)CC4)nc(C)n3n2)cc1`, the Potency was 20.6 µM (active).

Take `O=C(COC(=O)CNC(=O)c1ccco1)Nc1ccc(F)cc1`: the Potency entry is “inactive”.

Regarding `CCN1CCN(C(=O)N[C@@H](C(=O)N[C@@H]2C(=O)N3C(C(=O)O)=C(CSc4nnnn4C)CS[C@H]23)c2ccc(O)cc2)C(=O)C1=O`, the Potency result is “inactive”.

For the molecule `CCOC(=O)N1CCC(N(CCOC)C(=O)Nc2ccc(C)c(C)c2)CC1`, the Potency result is “inactive”.

Consider `O=C(Cc1ccc(Cl)cc1)c1ccccc1`, for which the Potency result was “inactive”.

Consider `O=C(Oc1ccc(F)cc1)N1CCOCC1`, for which the Potency result is “inactive”.

With `COc1cccc(NC(=O)CN(C)C(=O)c2cc(C3CC3)nn2-c2ccccc2)c1`, the Potency entry is “inactive”.

Consider `O=C(NC1CCN(C(=S)Nc2ccc(Cl)cc2)CC1)C1CCCCC1`, for which the Potency result is “inactive”.

For `Cc1c(Cl)c([N+](=O)[O-])nn1Cc1ccc(C(=O)N/N=C\c2cc(Cl)ccc2O)o1`, the Potency was 3.66 µM (active).

Take `CCCc1c2oc(C(=O)O)cc(=O)c2cc2c(=O)cc(C(=O)O)n(CC)c12`: the Potency entry is “inactive”.

For `Cc1ccc(N2C(=O)C(CC(=O)Nc3cccc(F)c3)N(CCc3ccncc3)C2=O)cc1` (stereo not given), the Potency result is “inactive”.

On to `Cc1nn(-c2ccccc2)nc1C(=O)OCC(=O)N1CCCCC1C` (stereo not given), for which the Potency entry is “inactive”.

Turning to `CC(=O)Oc1ccc2c(c1)C(=O)c1ccccc1C2=O`, the Potency result is “inactive”.

In the case of `CC(C)(C)C(=O)CSc1ccc(S(=O)(=O)N2CCCC2)cn1`, the Potency result was “inactive”.

For the molecule `CN(CC(=O)Nc1ccc(S(=O)(=O)N2CCCC2)cc1)Cc1ccc(Cl)c(Cl)c1`, the Potency result is “inactive”.

Consider `Cc1ccc2nc(COc3ccc(NC(=O)COc4ccccc4F)cc3)cc(=O)n2c1`, for which the Potency result was “inactive”.

In the case of `COc1cccc(/C=N/NC(=O)c2[nH]nc3c2CCc2ccccc2-3)c1O`, the Potency is 2.31 µM (active).

With `Cc1noc(C)c1NC(=O)Nc1ccc2c(c1)C(=O)N([C@H](C)CO)C[C@H](C)[C@@H](CN(C)C(=O)Nc1ccccc1)O2`, the Potency entry was “inactive”.

On to `O=C(C1=C[C@H](c2ccc(C(F)(F)F)cc2)C[C@H](OCc2ccc(CO)cc2)O1)N1CCN(Cc2ccccc2)CC1`, for which the Potency is 23.1 µM (active).

For the molecule `Cc1ccsc1C(C(=O)NC1CCCCC1)N(C(=O)Cc1cccs1)C1CC1` (stereo not given), the Potency was 20.6 µM (active).

With `O=S(=O)(c1cc(Cl)ccc1Cl)N1CCN(Cc2ccco2)CC1`, the Potency entry was “inactive”.

Regarding `Cc1nn(C)cc1N1C(=O)c2cccc3c(N)ccc(c23)C1=O`, the Potency entry is “inactive”.

For `CCn1c(=O)cc(SCC(=O)NCc2ccc3c(c2)OCO3)c2ccccc21`, the Potency entry is “inactive”.

On to `CCOC(=O)CSc1nnc(NC(=O)c2cccc(S(=O)(=O)N3CCCCC3)c2)s1`, for which the Potency result is “inactive”.

Take `S=C(Nc1ccc(Br)cc1)NC1CCN(Cc2ccccc2)CC1`: the Potency was 16.4 µM (active).

Take `Cc1ccc(C(=O)NCC(=O)NC2CC2)cc1`: the Potency result was “inactive”.

For `COc1ccc(OC)c(Nc2nc3ccccc3n3cnnc23)c1`, the Potency was 4.11 µM (active).

Consider `CCNC(=O)C1CCCN(C(=O)c2ccc(OC)cc2OC)CC1` (stereo not given), for which the Potency entry was “inactive”.

Take `CC(=O)Nc1ccc(-c2cn3cccnc3n2)cc1`: the Potency entry was “inactive”.

For `Cc1cc(C)cc(N)c1`, the Potency result is “inactive”.

As to `COC(=O)C(C)n1cnc2c(nnn2-c2ccc(F)cc2)c1=O` (stereo not given), the Potency entry is “inactive”.

Regarding `O=c1c2ccccc2nc(CSc2nnnn2-c2ccccc2)n1-c1ccccc1`, the Potency entry was “inactive”.

As for `Cc1cc(NC(=O)CCC(=O)N(CC(=O)NCC2CCCO2)c2ccccc2)no1` (stereo not given), the Potency result is “inactive”.

Turning to `Cc1ccc(S(=O)(=O)Nc2nc(C)cc(-n3nc(C)cc3C)n2)cc1`, the Potency entry is “inactive”.

As to `Cc1ccc(S(=O)(=O)N2CCCCC2)cc1NC(=O)CCNC(=O)c1ccccc1Cl`, the Potency result was “inactive”.

As to `O=C(OCC(=O)N1CCc2ccccc21)C1CCCN1S(=O)(=O)c1ccc(Cl)cc1` (stereo not given), the Potency entry was “inactive”.

Take `CCCC1NC(=O)NC(C)=C1C(=O)OCC` (stereo not given): the Potency result was “inactive”.

Take `O=C(CSc1nnc(-c2c[nH]c3ccccc23)o1)c1ccccc1`: the Potency result is “inactive”.

Turning to `O=C(c1cccc(Br)c1)N1CCN(Cc2cc(=O)n3nc(-c4ccccc4)sc3n2)CC1`, the Potency result is “inactive”.

Consider `CC1(C)NC(=O)N(CC(=O)Nc2cc(C(F)(F)F)cc(C(F)(F)F)c2)C1=O`, for which the Potency entry was “inactive”.

For the molecule `CC(C)CN(Cc1c(O)ccc2c(=O)c(-c3ccccc3)coc12)CC(C)C`, the Potency is 5.17 µM (active).

Regarding `Cc1cc(-c2ccc(/C=N/n3cnnc3)o2)c([N+](=O)[O-])cc1C`, the Potency entry was “inactive”.

In the case of `COc1cnc(-c2ccccn2)nc1Oc1ccc(C(C)(C)C)cc1`, the Potency was 3.66 µM (active).

On to `Cc1ccccc1Nc1c([N+](=O)[O-])ccc2nonc12`, for which the Potency entry is “inactive”.

Turning to `COCc1ccc(C(=O)NC2CC(C)(C)Cc3c2cnn3-c2ccc(C)cc2)o1` (stereo not given), the Potency result is “inactive”.
